This is a sample that favours compounds with a hit; in the whole collection about 0.81% have one here.
TRPML1 ag – qHTS for Agonists of the Human Mucolipin Transient Receptor Potential 1 (TRPML1); Mucolipin-1 (Homo sapiens), Q9GZU1; activation, % (concentration not given with the values); TRPML1-expressing cells, Ca2+ dye fluorescence, FDSS; 0.12% of 410,000 active; AID 624414, 2012; in the data active = activation above about 50%; inconclusive = mostly about 30% to 49%; also: 0% is about no effect
Target sequence (Q9GZU1 whole entry, looked up): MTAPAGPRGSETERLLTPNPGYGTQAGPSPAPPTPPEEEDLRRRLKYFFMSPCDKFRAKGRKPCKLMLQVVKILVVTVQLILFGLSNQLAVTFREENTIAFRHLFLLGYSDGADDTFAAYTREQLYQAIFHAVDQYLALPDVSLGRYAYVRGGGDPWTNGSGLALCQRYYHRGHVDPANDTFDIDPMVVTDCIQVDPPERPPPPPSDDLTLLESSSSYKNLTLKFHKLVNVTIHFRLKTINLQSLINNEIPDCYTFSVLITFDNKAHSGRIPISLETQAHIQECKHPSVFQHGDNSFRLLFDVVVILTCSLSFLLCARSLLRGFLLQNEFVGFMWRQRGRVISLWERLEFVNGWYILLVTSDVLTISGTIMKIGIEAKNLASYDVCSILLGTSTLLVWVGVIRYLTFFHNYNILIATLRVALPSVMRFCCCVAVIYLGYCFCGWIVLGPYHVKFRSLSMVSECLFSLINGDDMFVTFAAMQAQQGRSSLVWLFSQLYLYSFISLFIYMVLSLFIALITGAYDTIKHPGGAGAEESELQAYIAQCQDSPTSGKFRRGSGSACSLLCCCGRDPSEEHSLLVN
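TRPML1-DL cells, Tet-induced overnight (~16 h, 37 degrees C), loaded 45-90 min at room temperature with Ca8 no-wash calcium dye plus quencher. FDSS fluorescence: 10 s baseline, compound pin-transfer, 110 s agonist read, then EC80 54-4 (4uM final) and 110 s antagonist read.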
TSG101-PTAP inh – qHTS Assay for Iinhibitors of HIV-1 Budding by Blocking the Interaction of PTAP/TSG101 | Fluorescence polarization, FITC-PTAP peptide / Tsg101 binding | 340,000 tested, under 10 active | Tumor susceptibility gene 101 protein (Homo sapiens), Q99816 | Potency, µM (top dose mostly 115 µM), inactives show at the highest dose activity change, negative = inhibition, most hits filed as inhibitors; active = well fitted inhibition curve with a large enough effect in the main read-out, with a control signal flat, not every such curve was filed as active; inconclusive = small, poorly fitted or top-dose-only effect, or effect the other way, or a change in a side signal; inactive = no such curve, though single readings can be large or run the other way; also: potency is read from the fitted curve at half-maximal effect; % of control where 0% means no effect
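FP read-out: FITC-PTAP peptide, 50 nM final, binding Tsg101 binding domain, 10 uM final; 20 min, r.t.; 10 mM HEPES pH 7.5, 0.15 M NaCl, 0.01% Tween 20, 3 mM EDTA, 0.1 mM TCEP.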
TRHR ag – qHTS for Small Molecule Agonists and Allosteric Enhancers of Human TRH Receptor: Primary Screen for Agonists; Thyrotropin-releasing hormone receptor (Homo sapiens), P34981; TRHR cells, calcium flux fluo-8, FDSS agonist mode; activation, % at 2 µM; 0.18% of 360,000 active; AID 493084, 2011; in the data active = activation above about 30%; also: 0% is about no effect
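Steps: seed TRHR cells overnight; add fluo-8 no-wash Ca dye, RT 30 min–1.5 h; record 10 s baseline; pin-transfer compounds; monitor fluorescence 1 cycle/s for the agonist window. Calcium increases flag candidate agonists.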
TRPML1 inh – qHTS for Inhibitors of the Human Mucolipin Transient Receptor Potential 1 (TRPML1) | Mucolipin-1 (Homo sapiens), Q9GZU1 | 0.02% of 390,000 active | TRPML1-inducible cells, Ca2+ dye fluorescence, FDSS; stronger effect = lower value; inhibition of EC80 agonist-evoked calcium signal | activity change, negative = inhibition, % (concentration not given with the values); in the data active = activity change below about -50%; inconclusive = between about -30% and that limit;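 also: stimulus is agonist 54-4 at its EC80 concentration; % is scaled to controls: 0 for no effect and ±100 for the full control effect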
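Calcium fluorescence in TRPML1-DL cells induced overnight with Tet: a 110 s read after compound pin addition, then a 110 s antagonist read after challenge with 54-4 at 4 uM final (EC80).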
TRHR PAM – qHTS for Small Molecule Agonists and Allosteric Enhancers of Human TRH Receptor: Primary Screen for Enhancers; 0.66% of 360,000 active; TRHR cells, fluo-8 calcium fluorescence, EC20 TRH enhancement; AID 493056, 2011; enhancement, % at 2 µM; Thyrotropin-releasing hormone receptor (Homo sapiens), P34981; in the data active = enhancement above about 30%; also: 0% is about no effect
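Enhancer read-out: after compound pinning and an initial kinetic agonist-mode read, an EC20 of TRH (10 nM final) was injected and fluo-8 calcium signal (Ex 480/Em 530) followed at 1 s/cycle for 100 cycles in TRHR-expressing cells.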
* marks the source's active call; other numbers are inactive results; ? = inconclusive; . = not tested or not shown; ! = not confirmed by another sample.

SMILES | TRPML1 ag | TSG101-PTAP inh | TRHR ag | TRPML1 inh | TRHR PAM
Cc1ccc(C(=O)NCC(=O)OC(C(=O)Nc2cc(C(F)(F)F)ccc2Cl)c2ccccc2)cc1 (configuration not stated) | . | . | 3 | . | -10
Cc1cc2nc3c(=O)n(C4CCCCC4)c(=O)[nH]c3nc2cc1N | 87* | ? | 119* | -30 | 16
COc1ccc(/C=C/c2ccnc3ccccc23)cc1 | 0 | . | . | . | .
Cc1cc(S(=O)(=O)Cc2noc(-c3c(C)noc3C)n2)c(C)cc1Cl | 120* | 1% | 0 | -14 | 0
Cc1cc2oc3c(c(=O)c2cc1C)C(c1ccc(F)cc1)N(CCCN1CCOCC1)C3=O (configuration not stated) | 0 | -4% | -1 | 12 | 37*
O=C(O)COc1ccccc1/C=N/NC(=O)Cc1csc(Nc2cccc(C(F)(F)F)c2)n1 | 0 | 1% | 1 | -6 | 36*
Cn1nnnc1SCc1cccc(CSc2nnnn2C)n1 | 0 | -4% | 1 | 1 | -3
CCn1cc(Cl)c(C(=O)Nc2ccc3c(c2)OCCO3)n1 | 0 | 3% | 0 | 3 | 38*
CCOc1ccc(NC(=O)CN(C)CC(=O)Nc2cc(Cl)ccc2C#N)cc1OCC | 1 | -1% | -1 | 16 | -4
Cc1cc(C(=O)OCC(=O)N(C)c2ccccc2)ccc1[N+](=O)[O-] | 0 | -2% | -1 | 15 | 35*
CCCCn1nnnc1SCC(=O)c1ccc(C)c(C)c1 | 0 | 1% | -1 | 1 | 5
Cc1c(Br)cc(F)c([S+](=O)([O-])N2CCN([S+](=O)([O-])c3ccc4c(c3)OCCO4)CC2)c1F | . | . | 1 | . | -2
Cc1nnc2ccc(-c3cccc(NS(=O)(=O)c4ccccc4[N+](=O)[O-])c3)nn12 | 1 | 0% | 0 | 7 | 9
CC/C(=N\NC(=O)c1csc(C)c1C)c1cccs1 | -1 | -6% | 0 | -1 | 8
COc1ccccc1C(=O)NC(=S)NNC(=O)c1sc2ccccc2c1Cl | 51* | -2% | 36* | 1 | 3
Cc1ccccc1CS(=O)(=O)CCC(=O)NCCCN1CCN(c2ccccc2F)CC1 | 1 | -1% | 0 | 8 | 6
O=C(O)CCCCNCc1ccccc1 | 1 | -8% | -1 | -3 | -4
Cn1c(=O)c2nc(SCC(=O)Nc3ccc(Cl)c(Cl)c3)n(C)c2n(C)c1=O | 2 | . | 0 | -2 | -2
OC(C[n+]1c(Cl)ccc2ccccc21)c1ccccc1 (configuration not stated) | -1 | . | . | . | .
COc1ccc(C2CC(c3cccs3)=NN2c2ccc(C=O)cc2)cc1 (configuration not stated) | ? | ? | 40* | -11 | 5
CC(=O)c1ccc(S(=O)(=O)N2CCN(c3nc(-c4cccnc4)nc4ccccc34)CC2)cc1 | 0 | -5% | 1 | -14 | 35*
O=C(NNC(=S)Nc1ccccc1)c1cccnc1 | -1 | 0% | 0 | 30 | 41*
COC(=O)c1ccc(S(=O)(=O)N2CCCCC2)o1 | -1 | -2% | 0 | 10 | 36*
CC(OC(=O)c1c2c(nc3ccccc13)/C(=C\c1ccc3c(c1)OCO3)CCC2)C(=O)Nc1ccc(S(N)(=O)=O)cc1 (configuration not stated) | ? | ? | 96* | 1 | 1
COCCCN(C(=S)Nc1cccc(Cl)c1)C(C)c1ccncc1 (configuration not stated) | -1 | -1% | 1 | -5 | 37*
CS(=O)(=O)N1CCN(Cc2cc3nc(-c4cccc5[nH]ncc45)nc(N4CCOCC4)c3s2)CC1 | -1 | . | . | . | .
CN(Cc1ccccc1)C(=S)NC(=O)c1cccs1 | 0 | -5% | 0 | -9 | 44*
COc1ccc2ccccc2c1/C=N/NC(=O)c1cccc(Br)c1 | 2 | 1% | 0 | 29 | 10
CC(C)(C)OC(=O)N1CCC(c2c(C(=O)N3CCC(c4ccccc4)C3)cnn2-c2cccc(Cl)c2)CC1 (configuration not stated) | 57* | . | 24 | -10 | -12

Source: PubChem BioAssay
